Test results as given in PMC4336329 (PLoS ONE, 2015).
Out of some 310,000 compounds screened, about 14,000 (4.5%) showed an effect of 50% or more. Effects have a minus sign here. Many of the other results were omitted from the sample, so strong results are more common in it than they were.

Biological target: human ether-à-go-go-related gene (hERG) potassium channel (human, UniProt Q12809)
Test: primary screen, population patch clamp on CHO cells stably expressing hERG; higher = less effect of the substance
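Also: peak tail current of the secondary pulse compared with the same well before compound.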

Sequence of human ether-à-go-go-related gene (hERG) potassium channel (Q12809 whole entry, looked up): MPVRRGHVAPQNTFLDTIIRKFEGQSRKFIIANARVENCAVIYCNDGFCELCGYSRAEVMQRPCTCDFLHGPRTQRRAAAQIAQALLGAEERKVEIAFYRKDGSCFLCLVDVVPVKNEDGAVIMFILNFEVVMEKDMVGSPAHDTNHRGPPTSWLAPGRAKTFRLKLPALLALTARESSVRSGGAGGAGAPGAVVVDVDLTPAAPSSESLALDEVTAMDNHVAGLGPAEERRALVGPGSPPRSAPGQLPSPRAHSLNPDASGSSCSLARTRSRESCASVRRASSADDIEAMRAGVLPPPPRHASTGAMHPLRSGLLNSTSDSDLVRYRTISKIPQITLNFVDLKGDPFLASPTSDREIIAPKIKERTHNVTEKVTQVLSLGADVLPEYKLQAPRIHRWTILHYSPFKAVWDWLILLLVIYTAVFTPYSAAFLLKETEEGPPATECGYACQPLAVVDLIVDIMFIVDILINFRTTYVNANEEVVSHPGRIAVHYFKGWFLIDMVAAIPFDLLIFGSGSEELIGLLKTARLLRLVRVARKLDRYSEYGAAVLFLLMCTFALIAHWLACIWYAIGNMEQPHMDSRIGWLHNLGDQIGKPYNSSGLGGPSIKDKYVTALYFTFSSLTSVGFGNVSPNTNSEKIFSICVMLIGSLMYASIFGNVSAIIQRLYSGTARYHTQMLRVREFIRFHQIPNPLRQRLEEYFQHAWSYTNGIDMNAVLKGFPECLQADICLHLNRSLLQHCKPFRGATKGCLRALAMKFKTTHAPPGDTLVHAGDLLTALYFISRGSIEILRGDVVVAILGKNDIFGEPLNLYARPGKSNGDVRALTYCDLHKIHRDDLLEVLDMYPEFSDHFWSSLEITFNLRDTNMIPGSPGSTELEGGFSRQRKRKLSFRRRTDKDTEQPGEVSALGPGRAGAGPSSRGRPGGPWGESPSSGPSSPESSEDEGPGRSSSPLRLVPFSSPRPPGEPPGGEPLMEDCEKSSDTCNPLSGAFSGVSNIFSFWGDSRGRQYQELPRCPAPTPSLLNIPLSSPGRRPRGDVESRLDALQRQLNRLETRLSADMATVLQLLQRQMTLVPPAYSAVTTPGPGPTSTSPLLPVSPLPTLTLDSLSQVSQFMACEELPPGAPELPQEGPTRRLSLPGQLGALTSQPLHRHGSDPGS

Compared with CCN(CC(=O)Nc1ccc(Br)cc1)C(=O)Cc1cccc(F)c1, CN(CC(=O)Nc1ccc(N2CCOCC2)cc1)C(=O)CCNC(=O)c1ccc(Br)cc1 is higher in “hERG current change (%, negative = inhibition) at 10uM” value: -17.4% for the first, 3.43% for the second.

Compared with O=C(CSc1nnc2c(Cl)cc(C(F)(F)F)cn12)N(Cc1ccccc1)Cc1ccccc1, CCN(Cc1ccccc1)C(=O)c1cccnc1 is higher in “hERG current change (%, negative = inhibition) at 10uM” value: -28.6% for the first, 2.64% for the second.

Going from Cc1ccc(OCc2cc(C(=O)NC(C)Cc3cccc(C)n3)no2)cn1 (stereo not drawn) to COc1ccc(NC(=O)c2c(NC(=O)CCC(=O)O)sc(-c3ccccc3)c2C)cc1, the “hERG current change (%, negative = inhibition) at 10uM” value falls from 17.8% to 5.27%.

First: Cn1c(-c2ccsc2)c(-c2cccs2)c2cc(-c3ccc4cc[nH]c4c3)ccc21
Second: O=S(=O)(Nc1nc2ccccc2nc1N1CCc2ccccc2C1)c1ccc(Cl)cc1
The “hERG current change (%, negative = inhibition) at 10uM” value of the first is higher: 12.1% for the first, 7.74% for the second.

Compared with Nc1ccc(O)cc1C(=O)OCC(=O)c1ccc(C2CCCCC2)cc1, Cc1ccc(C(=O)c2ccccc2C(=O)O)c(O)c1 is lower in “hERG current change (%, negative = inhibition) at 10uM” value: 8.51% for the first, 1.4% for the second.

Compared with CCOC(=O)/C=C/C(=O)OCc1csc(CC(=O)Nc2ccccc2C)n1, CCOC(=O)Cc1csc(NC(=O)CCNS(=O)(=O)c2ccc3c(c2)CCC(=O)N3)n1 is higher in “hERG current change (%, negative = inhibition) at 10uM” value: -1.99% for the first, 9.62% for the second.

Compared with C[C@@H]1CN=C2N(CCNC(=O)CCC3CCCCC3)[C@H](Cc3ccc(O)cc3)CN21, C[C@H]1CN=C2N(CCNC(=O)CCC3CCCCC3)[C@H](Cc3ccc(O)cc3)CN21 is higher in “hERG current change (%, negative = inhibition) at 10uM” value: -0.311% for the first, 9.65% for the second.

COc1ccc(C[C@H]2CN3C(=NC[C@H]3C)N2CCNC(=O)CCC2CCCCC2)cc1 and COc1ccc(C[C@H]2CN3C(=NC[C@@H]3C)N2CCNC(=O)CCC2CCCCC2)cc1 are the same in “hERG current change (%, negative = inhibition) at 10uM” value: -69% for the first, -69% for the second.

Going from CC(C)[C@H]1CN=C2N(CCNC(=O)CCC3CCCCC3)[C@H](Cc3ccc(O)cc3)CN21 to COc1ccc(C[C@H]2CN3C(=NC[C@@H]3C(C)C)N2CCNC(=O)CCC2CCCCC2)cc1, the “hERG current change (%, negative = inhibition) at 10uM” value falls from -40.2% to -80.4%.

Going from NC(=O)c1ncc(C(F)(F)F)cc1Oc1ccc(C(F)(F)F)cc1 to O=Cc1ccnc(-c2ccc(OC(=O)c3ccco3)cc2)n1, the “hERG current change (%, negative = inhibition) at 10uM” value falls from 24.9% to 7.26%.

Going from O=C(N/N=C1/SCC(=O)N1Cc1ccco1)c1ccccc1F to Cn1cccc1CC(=O)NNC(=O)Nc1ccccc1F, the “hERG current change (%, negative = inhibition) at 10uM” value falls from 20.1% to 7.76%.

Compared with Cc1cccc(-c2nsc(SCC(=O)c3ccc(Cl)cc3)n2)c1, Cc1nn(CCOc2ccccc2)c(=O)n1-c1ccc(Cl)cc1 is lower in “hERG current change (%, negative = inhibition) at 10uM” value: 23.3% for the first, -3.66% for the second.

Going from CCOC(=O)C(C(=O)OCC)C(=O)c1cc(OC)c(OC)c(OC)c1 to COc1ccc(C(=O)O)cc1S(=O)(=O)NCc1cccnc1, the “hERG current change (%, negative = inhibition) at 10uM” value rises from -16.4% to 19.4%.

Compared with CCc1nn(CCCN2CCN(c3cccc(Cl)c3)CC2)c(=O)n1CCOc1ccccc1.Cl, CCc1nn(CCCN2CCN(c3cccc(Cl)c3)CC2)c(=O)n1CCOc1ccccc1 is higher in “hERG current change (%, negative = inhibition) at 10uM” value: -65% for the first, -63.2% for the second.

Compared with O=C(Cn1nc(-c2ccccc2)ccc1=O)NCCN1CCN(c2cccc(Cl)c2)CC1, COc1cccc(-n2c(C)nn(CCOc3ccccc3)c2=O)c1 is higher in “hERG current change (%, negative = inhibition) at 10uM” value: -24.4% for the first, 8.58% for the second.

First: Cl.OCCN1CCN(CCOc2cccc(Cl)c2)CC1
Second: CCCN1CCN(CCCNC(=O)c2ccc3nc(N4CCC(C)CC4)sc3c2)CC1
The “hERG current change (%, negative = inhibition) at 10uM” value of the first is higher: -15.6% for the first, -50.7% for the second.

Going from Cc1cc(Br)ccc1NS(=O)(=O)c1c(C)[nH]c(=O)[nH]c1=O to CCn1nc(NS(=O)(=O)c2ccccc2)c2cc3cc(C)ccc3nc21, the “hERG current change (%, negative = inhibition) at 10uM” value falls from 11.6% to 3.38%.

Compared with c1ccc(-n2ncc3c(NCc4ccccn4)ncnc32)cc1, O=C(Nc1ccccc1Cl)C1(c2ccccc2)CC1(Cl)Cl (stereo not drawn) is lower in “hERG current change (%, negative = inhibition) at 10uM” value: 0.854% for the first, -0.213% for the second.

Going from CC(=O)NS(=O)(=O)c1ccc(NC(=O)COc2ccc(C(=O)c3ccccc3)cc2)cc1 to Cc1noc(NS(=O)(=O)c2ccc(NC(=O)CSc3nc4ccccc4s3)cc2)c1C, the “hERG current change (%, negative = inhibition) at 10uM” value falls from 15.8% to -2.99%.

First: Cc1nnsc1S(=O)c1ccc(Br)cc1 (stereo not drawn)
Second: COC(=O)c1noc(-c2ccc(C)cc2)n1
The “hERG current change (%, negative = inhibition) at 10uM” value of the first is higher: -1.16% for the first, -3.95% for the second.

Compared with CCOC(=O)N1CCN(C(=O)CSc2nc3c([nH]c4ccccc43)c(=O)n2CC)CC1, CCOC(=O)N1CCN(C(=O)CSc2nc3c([nH]c4ccccc43)c(=O)n2CCOC)CC1 is lower in “hERG current change (%, negative = inhibition) at 10uM” value: -13.8% for the first, -65.1% for the second.

Compared with COCCn1c(SCC(=O)N2CCCCCC2)nc2c([nH]c3ccccc32)c1=O, COCCn1c(SCC(=O)N2CCCCC2)nc2c([nH]c3ccccc32)c1=O is lower in “hERG current change (%, negative = inhibition) at 10uM” value: -5.06% for the first, -20.5% for the second.

Going from COCCn1c(SCC(=O)N2CCC(C)CC2)nc2c([nH]c3ccccc32)c1=O to COCCn1c(SCC(=O)N2CCCC2)nc2c([nH]c3ccccc32)c1=O, the “hERG current change (%, negative = inhibition) at 10uM” value falls from -19.8% to -61.3%.

Going from Nc1nnc(SCC(=O)NCCOc2ccccc2)s1 to O=C(COc1ccccc1)N(Cc1ccco1)C1CCS(=O)(=O)C1 (stereo not drawn), the “hERG current change (%, negative = inhibition) at 10uM” value falls from 4.23% to -11.5%.

Going from Cc1nc(-c2ccccc2O)n(S(=O)(=O)N(C)C)n1 to CC1(C)C(=O)Nc2ccccc2N1C(=O)COc1ncnc2c(Cl)cc(Cl)cc12, the “hERG current change (%, negative = inhibition) at 10uM” value falls from -4.34% to -9.51%.

Compared with CCCC[n+]1ccn(C2=C([O-])c3ccccc3C(=O)/C2=N\S(=O)(=O)c2ccc(Br)cc2)c1, O=C1c2ccccc2C(Nc2ccc3c(c2)OCCO3)N1Cc1ccccc1 (stereo not drawn) is higher in “hERG current change (%, negative = inhibition) at 10uM” value: -20.7% for the first, -18.2% for the second.

First: O=C(Nc1ccccc1)C1(c2ccccc2)CC1(Cl)Cl (stereo not drawn)
Second: O=C(Nc1ccccc1F)C1(c2ccccc2)CC1(Cl)Cl (stereo not drawn)
The “hERG current change (%, negative = inhibition) at 10uM” value of the first is higher: -18.1% for the first, -70% for the second.

Going from CC1CC(C)CN(CCCNC(=O)c2ccc3nc(N4CCCCC4)sc3c2)C1 (stereo not drawn) to CC1CCCC(C)N1CCCNC(=O)c1ccc2nc(N3CCCCC3)sc2c1 (stereo not drawn), the “hERG current change (%, negative = inhibition) at 10uM” value rises from -47.5% to -38%.

Compared with CC1CCN(c2nc3ccc(C(=O)O)cc3s2)CC1, CCOC(CNC(=O)c1ccc2nc(N3CCC(C)CC3)sc2c1)OCC is lower in “hERG current change (%, negative = inhibition) at 10uM” value: 22.8% for the first, 10.6% for the second.

Going from CC1CCN(c2nc3ccc(C(=O)NCCCN4CCCCC4)cc3s2)CC1 to O=C(c1ccc([N+](=O)[O-])o1)N1CCN(c2nc3ccc(F)cc3s2)CC1, the “hERG current change (%, negative = inhibition) at 10uM” value rises from -50% to -23.7%.

First: O.Oc1cc(O)c2c(c1)O[C@H](c1ccc(O)c(O)c1)[C@@H](O)C2
Second: O=C(c1ccc([N+](=O)[O-])o1)N1CCN(c2nc3c(F)cc(F)cc3s2)CC1
The “hERG current change (%, negative = inhibition) at 10uM” value of the first is higher: 17.4% for the first, -54.7% for the second.

Going from Cc1ccc2sc(N3CCN(C(=O)c4ccc([N+](=O)[O-])o4)CC3)nc2c1C to Cc1cccc2sc(N3CCN(C(=O)c4cccs4)CC3)nc12, the “hERG current change (%, negative = inhibition) at 10uM” value falls from 3.89% to -9.51%.

Going from Cc1cc(C)c2nc(N3CCN(C(=O)c4cccs4)CC3)sc2c1 to O=C(c1cccs1)N1CCN(c2nc3c(F)cc(F)cc3s2)CC1, the “hERG current change (%, negative = inhibition) at 10uM” value falls from 0.575% to -50.1%.

Going from Cc1ccc(S(=O)(=O)N2CCN(c3cc4c(cc3[N+](=O)[O-])n(C)c(=O)n4C)CC2)cc1 to Cc1ccc(NC(=O)O/N=C/c2cccc([N+](=O)[O-])c2)cc1, the “hERG current change (%, negative = inhibition) at 10uM” value falls from -4.2% to -15.8%.

Compared with Nc1nonc1-n1nnc(C(=O)N/N=C/c2cccc(Cl)c2)c1CSc1ccc(Cl)cc1, COc1ccc(NC(=O)O/N=C/c2ccccc2)cc1 is lower in “hERG current change (%, negative = inhibition) at 10uM” value: 23.9% for the first, -2.52% for the second.

Going from CCCC12CN3CC(C)(CN(C1)C3c1ccc([N+](=O)[O-])o1)C2=O (stereo not drawn) to CCOP(=O)(OCC)C(Nc1ccc([N+](=O)[O-])cc1)c1ccc(Cl)cc1 (stereo not drawn), the “hERG current change (%, negative = inhibition) at 10uM” value falls from -19.6% to -76%.

Going from CCN(CC)CCN(CC(=O)N(C1CCCCC1)C1CCCCC1)C(=O)c1cccnc1.Cl.O to CCN(CC)CCN(CC(=O)N(C1CCCCC1)C1CCCCC1)C(=O)c1ccco1.O=C(O)C(=O)O, the “hERG current change (%, negative = inhibition) at 10uM” value rises from -71.9% to 23.2%.

Compared with COc1ccc(/C=N/OC(=O)Nc2ccccc2)cc1[N+](=O)[O-], CCOP(=O)(OCC)C(Nc1cccc([N+](=O)[O-])c1)c1ccccc1 (stereo not drawn) is higher in “hERG current change (%, negative = inhibition) at 10uM” value: -58.4% for the first, -18.4% for the second.

Going from CC(NS(=O)(=O)c1ccc(Cl)cc1)C(=O)NCCC1=CCCCC1 (stereo not drawn) to O=C(COc1ccc(Cl)cc1)N(Cc1ccco1)C1CCS(=O)(=O)C1 (stereo not drawn), the “hERG current change (%, negative = inhibition) at 10uM” value falls from -5.41% to -20.5%.

First: Cc1ccc(OCC(=O)N(Cc2ccco2)C2CCS(=O)(=O)C2)cc1 (stereo not drawn)
Second: O=C(COc1ccc(Br)cc1)N(Cc1ccco1)C1CCS(=O)(=O)C1 (stereo not drawn)
The “hERG current change (%, negative = inhibition) at 10uM” value of the first is higher: -13% for the first, -50.6% for the second.

Compared with CC(C)c1ccc(OCC(=O)N(Cc2ccco2)C2CCS(=O)(=O)C2)cc1 (stereo not drawn), O=C(COc1ccc(F)cc1)N(Cc1ccco1)C1CCS(=O)(=O)C1 (stereo not drawn) is higher in “hERG current change (%, negative = inhibition) at 10uM” value: -79.4% for the first, -28.4% for the second.

Going from O=C(Nc1ccc2c(c1)OCCO2)C1CCCN(S(=O)(=O)Cc2ccccc2)C1 (stereo not drawn) to CCCOP(=O)(OCCC)C(Nc1ccc(C(C)C)cc1)c1ccc([N+](=O)[O-])cc1 (stereo not drawn), the “hERG current change (%, negative = inhibition) at 10uM” value rises from -11% to 3.7%.
